Experimental data from PubChem BioAssay (NCATS).
“And” between values parts separate entries of the source, which are not always exact repeats. Equal entries are not always repeated. Inconclusive results are not listed. The source made the active and inactive calls. Unless noted, calls come from the whole dose curve; as a rule, active = well fitted curve in the direction sought with a large enough effect; inconclusive = small, poorly fitted or top-dose-only effect, or another doubt; inactive = no such curve, though single readings can be large; an effect the other way counts as inactive or inconclusive.

molecular target: Cytochrome P450 2C9 (Homo sapiens) (UniProt P11712); test: Cytochrome P450 family 2 subfamily C member 9 (CYP2C9) small molecule antagonists: luciferase biochemical (cell-free) qHTS assay (AID 1645842; active = well fitted curve in the direction sought with a large enough effect in the repeat runs; an effect the other way counts as inactive or inconclusive; note: nearly all actives have a fitted effect of over 55% in size); conditions: P450-Glo CYP2C9 enzyme assay, luciferin luminescence; series mostly up to 57.4 µM; activity change, negative = inhibition: at the top concentration
Sequence (P11712 whole entry, looked up): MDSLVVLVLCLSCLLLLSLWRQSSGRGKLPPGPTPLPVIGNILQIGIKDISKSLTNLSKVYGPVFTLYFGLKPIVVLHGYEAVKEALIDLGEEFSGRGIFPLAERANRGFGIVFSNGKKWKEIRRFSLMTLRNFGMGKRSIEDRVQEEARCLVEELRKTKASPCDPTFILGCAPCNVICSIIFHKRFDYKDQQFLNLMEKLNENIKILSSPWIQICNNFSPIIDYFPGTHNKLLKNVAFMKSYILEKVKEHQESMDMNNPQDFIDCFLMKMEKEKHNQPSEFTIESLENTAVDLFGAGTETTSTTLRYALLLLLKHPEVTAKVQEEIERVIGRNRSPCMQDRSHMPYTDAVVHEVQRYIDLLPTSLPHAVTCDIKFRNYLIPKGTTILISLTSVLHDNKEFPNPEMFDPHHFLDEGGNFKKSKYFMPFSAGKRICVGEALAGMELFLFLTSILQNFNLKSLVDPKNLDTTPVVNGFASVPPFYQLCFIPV
How it was run: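 Luminescence, after 20 min with luciferin detection reagent, reflected CYP2C9 turnover during a 1 h NADPH-driven reaction at 37C. Enzyme-substrate mix contained 0.4% bovine serum albumin and was preincubated with compound 10 min at room temperature.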
% is set by controls: 0 for no effect and ±100 for the full control effect; potency is the fitted concentration of half-maximal effect.

Row | SMILES | activity change, negative = inhibition | Potency
1 | N#Cc1ccc(C(=O)N2CCC3(CC2)N=C(N)c2c(F)ccc(F)c2N3)cn1 | -13.4% (inactive) | 
2 | O=C(O)[C@@H]1C[C@H]2C[C@@H](CCc3nn[nH]n3)CC[C@H]2CN1 | 0.686% (inactive) | 
3 | C#CCN(Cc1cc2c(=O)[nH]c(C)nc2cc1Br)c1ccc(C(=O)NCc2cccnc2)cc1 |  | 3.01 µM (active)
4 | O=C(O)c1ccccc1NC(=O)N1CCC(c2ccccc2C(F)(F)F)CC1 |  | 0.849 µM (active)
5 | Cc1ccc(C(=O)Nc2noc3ccccc23)cc1 |  | 16.9 µM (active)
6 | CS(=O)(=O)N(CC(=O)NCC1CC1)c1cc(C(F)(F)F)ccc1Cl |  | 3.38 µM (active)
7 | CCC(Nc1ncnc2nc[nH]c12)c1nc2cccc(F)c2c(=O)n1-c1ccccc1 (centres undefined) |  | 13.5 µM (active)
8 | O=C(O)C1CN(Cc2ccc(-c3nc4cc(Cc5ccccc5F)ccc4s3)c(F)c2)C1 | -11.3% [at 11.5 µM] (inactive) | 
9 | CC1CCN(C(=O)CC#N)CC1N(C)c1ncnc2[nH]ccc12 (centres undefined) |  | 23.9 µM (active)
10 | Cc1ccc(C)c(OCCn2cc(C(=O)O)c3ccccc32)c1 |  | 13.5 µM (active)
11 | CCNC(=O)Nc1ncc(-c2cc(-c3c(C)cc(OC)cc3C)nc(-c3cnccn3)n2)s1 |  | 3.79 µM (active)
12 | COc1ccc(CCO[C@@H]2CCCC[C@H]2N2CC[C@@H](O)C2)cc1OC | -2.67% (inactive) | 
13 | Cc1cccc(C)c1-n1c(=O)c2cnc(Nc3ccc(N4CCN(C)CC4)cc3)nc2n2c3ccccc3nc12 |  | 8.49 µM (active)
14 | CCCN1CCC(c2cccc(S(C)(=O)=O)c2)CC1 | -1.64% (inactive) | 
15 | O=C(/C=C/c1cccc(S(=O)(=O)Nc2ccccc2)c1)NO |  | 10.7 µM (active)
16 | CCc1cnn2c(NCc3ccc[n+]([O-])c3)cc(N3CCCCC3CCO)nc12 (centres undefined) |  | 15.1 µM (active)
17 | Cc1cc(-c2cc(O)ccc2Cl)cc2nnc(Nc3ccc(OCCN4CCCC4)cc3)nc12 |  | 12 µM (active)
18 | O=S(=O)(NCC1CC1)c1ccc(Nc2nccc(N3CCCc4cc(O)ccc43)n2)cc1 |  | 1.07 µM (active)
19 | Cc1cc(C(=O)N2CCCCc3ccccc32)ccc1CNC(=O)N1CCC[C@H]1C(=O)N(C)C | -24.2% (inactive) | 
20 | COc1ccc(-c2ccc3c(N4CCOCC4)nc(N4CC(C)OC(C)C4)nc3n2)cc1CO (centres undefined) |  | 6.74 µM (active)
21 | COc1cccc(C(=O)N2CCN(C(=O)COc3cccc(C)c3)CC2)c1OC |  | 21.3 µM (active)
22 | CN(C)C1CCN(C(=O)c2ccc(NC(=O)Nc3ccc(-c4nc(N5CCOCC5)nc(N5CCOCC5)n4)cc3)cc2)CC1 | 0.398% (inactive) | 
23 | CCC(COC)n1nnc2c(Nc3ccc(OC)cc3C)nc(C)cc21 (centres undefined) |  | 7.56 µM (active)
24 | C=CC(=O)Nc1cccc(CN2C(=O)N(c3c(Cl)c(OC)cc(OC)c3Cl)Cc3cnc(NCCCCN(CC)CC)nc32)c1 |  | 8.49 µM (active)
25 | O=C1N=C(N2CCOCC2)CN1c1ccc(Cl)cc1 | 5.77% (inactive) | 

test system: not listed separately; test: Primary qHTS for inhibitors of nuclear receptor binding SET domain protein 2 (NSD2) in an isogenic RCH-ACV NSD2 p.E1099K mutant (9B) (AID 1645876); conditions: RCH-ACV (leukaemia line) NSD2 E1099K (9B) viability, CellTiter-Glo, 72 h; series mostly up to 44.9 µM; activity change, negative = viability loss: at the top concentration; note: nearly all actives have a fitted effect of over 70% in size

Row | SMILES | activity change, negative = viability loss | Potency | outcome
26 | Cc1cc(C(=O)Nc2cccc(C(=O)Nc3cccc(C(F)(F)F)c3)c2)on1 | -11.4% (inactive) |  | 
27 | O=C(CC(c1ccccc1)c1ccccc1)N1CCN(C(c2ccccc2)c2ccccc2)CC1 |  | 7.28 µM (active) | 
28 | COc1ccc(C(=O)C2CCN(CC(=O)N(Cc3nc4c(c(=O)[nH]3)COCC4)CC3CC3)CC2)cc1 | -0.729% (inactive) |  | 
29 | CCN(Cc1cccnc1)C(=O)CN(c1ccc(OC)nc1)S(=O)(=O)c1ccccc1C | 5% (inactive) |  | 
30 | CN1CCc2nc(C(=O)N[C@@H]3C[C@@H](C(=O)N(C)C)CC[C@@H]3NC(=O)C(=O)Nc3ccc(Cl)cn3)sc2C1 | -20% (inactive) |  | 
31 | Cc1cc(C)c(Nc2ccnc(Nc3ccc(C#N)cc3)n2)c(C)c1 |  | 4.09 µM (active) | 
32 | Cc1cc(C(N)=O)ccc1-n1c(CCC(=O)O)ccc1-c1ccc(-n2ccnc2)cc1 | 2.65% (inactive) |  | 
33 | Cc1cccc2c1NC(=O)C2(c1ccc(O)cc1)c1ccc(O)cc1 |  | 3.25 µM (active) | 
34 | CC(NC(=O)CCc1nc2ccccc2c(=O)[nH]1)c1ccccc1 (centres undefined) | -7.08% (inactive) |  | 
35 | Cc1cccc(/C=N/Nc2cc(N3CCOCC3)n3nc(-c4ccncc4)cc3n2)c1 |  | 0.578 µM (active) | 
36 | COC(=O)CCSCc1ccc(-c2onc(C)c2NC(=O)OC(C)c2ccccc2Cl)cc1 (centres undefined) | -4.09% (inactive) |  | 
37 | Cn1cc(-c2ccc3nnc(Sc4ccc5nn(C)cc5c4)n3n2)cn1 | -9.91% (inactive) |  | 
38 | CC1COC(Nc2ccc3ncnc(Nc4ccc(OCc5nccs5)c(Cl)c4)c3c2)=N1 (centres undefined) |  | 16.3 µM (active) | 
39 | O=C(Nc1ccccc1)N1CCN(Cc2ccc3ccccc3n2)CC1 | -2.64% (inactive) |  | 
40 | N#Cc1ccc(C(=O)N2CCC3(CC2)N=C(N)c2c(F)ccc(F)c2N3)cn1 | -12.2% (inactive) |  | 
41 | O=C(O)[C@@H]1C[C@H]2C[C@@H](CCc3nn[nH]n3)CC[C@H]2CN1 |  |  | inactive
42 | C#CCN(Cc1cc2c(=O)[nH]c(C)nc2cc1Br)c1ccc(C(=O)NCc2cccnc2)cc1 | -96.2% (inactive) |  | 
43 | O=C(O)c1ccccc1NC(=O)N1CCC(c2ccccc2C(F)(F)F)CC1 | 0.399% (inactive) |  | 
44 | Cc1ccc(C(=O)Nc2noc3ccccc23)cc1 | -4.83% (inactive) |  | 
45 | CS(=O)(=O)N(CC(=O)NCC1CC1)c1cc(C(F)(F)F)ccc1Cl | -16.1% (inactive) |  | 

Row | SMILES | activity change, negative = viability loss | Potency | outcome
46 | CCC(Nc1ncnc2nc[nH]c12)c1nc2cccc(F)c2c(=O)n1-c1ccccc1 (centres undefined) |  | 0.0728 µM (active) | 
47 | O=C(O)C1CN(Cc2ccc(-c3nc4cc(Cc5ccccc5F)ccc4s3)c(F)c2)C1 | 0.892% [at 9.23 µM] (inactive) |  | 
48 | CC1CCN(C(=O)CC#N)CC1N(C)c1ncnc2[nH]ccc12 (centres undefined) | -9.19% (inactive) |  | 
49 | Cc1ccc(C)c(OCCn2cc(C(=O)O)c3ccccc32)c1 | -1.7% (inactive) |  | 
50 | CCNC(=O)Nc1ncc(-c2cc(-c3c(C)cc(OC)cc3C)nc(-c3cnccn3)n2)s1 |  |  | inactive
51 | COc1ccc(CCO[C@@H]2CCCC[C@H]2N2CC[C@@H](O)C2)cc1OC |  |  | inactive
52 | Cc1cccc(C)c1-n1c(=O)c2cnc(Nc3ccc(N4CCN(C)CC4)cc3)nc2n2c3ccccc3nc12 |  | 0.205 µM (active) | 
53 | CCCN1CCC(c2cccc(S(C)(=O)=O)c2)CC1 | 1.15% (inactive) |  | 
54 | O=C(/C=C/c1cccc(S(=O)(=O)Nc2ccccc2)c1)NO |  | 356 nM (active) and 296 nM (active) | 
55 | CCc1cnn2c(NCc3ccc[n+]([O-])c3)cc(N3CCCCC3CCO)nc12 (centres undefined) |  | 0.0092 µM (active) | 
56 | Cc1cc(-c2cc(O)ccc2Cl)cc2nnc(Nc3ccc(OCCN4CCCC4)cc3)nc12 |  | 3.25 µM (active) | 
57 | O=S(=O)(NCC1CC1)c1ccc(Nc2nccc(N3CCCc4cc(O)ccc43)n2)cc1 |  | 1.15 µM (active) | 
58 | Cc1cc(C(=O)N2CCCCc3ccccc32)ccc1CNC(=O)N1CCC[C@H]1C(=O)N(C)C | -4.01% (inactive) |  | 
59 | COc1ccc(-c2ccc3c(N4CCOCC4)nc(N4CC(C)OC(C)C4)nc3n2)cc1CO (centres undefined) |  | 0.205 µM (active) | 
60 | COc1cccc(C(=O)N2CCN(C(=O)COc3cccc(C)c3)CC2)c1OC | -12% (inactive) |  | 
61 | CN(C)C1CCN(C(=O)c2ccc(NC(=O)Nc3ccc(-c4nc(N5CCOCC5)nc(N5CCOCC5)n4)cc3)cc2)CC1 |  | 0.0417 µM (active) | 
62 | CCC(COC)n1nnc2c(Nc3ccc(OC)cc3C)nc(C)cc21 (centres undefined) | -9.18% (inactive) |  | 
63 | C=CC(=O)Nc1cccc(CN2C(=O)N(c3c(Cl)c(OC)cc(OC)c3Cl)Cc3cnc(NCCCCN(CC)CC)nc32)c1 |  | 2.05 µM (active) | 
64 | O=C1N=C(N2CCOCC2)CN1c1ccc(Cl)cc1 | -10.9% (inactive) |  | 
